Results from PubChem BioAssay AID1851 (National Center for Advancing Translational Sciences (NCATS), 2009).
“And” between values parts separate entries of the source, which are not always exact repeats. Identical values can stand only once. Screen size: about 16,000 compounds; about 5,700 (36%) were called active. Another 24% or so got no clear call; they are omitted. Some of the results follow. Values without a mark were called inactive. Calls follow the shape of the dose curve; as a rule, active = well fitted curve in the direction sought with a large enough effect; inconclusive = small, poorly fitted or top-dose-only effect, or effect the other way; inactive = no such curve, though single readings can be large or run the other way.
% is scaled to controls: 0 for no effect and ±100 for the full control effect.

What follows are compounds tested against Cytochrome P450 1A2 (Homo sapiens) (UniProt P05177) (assay: Cytochrome panel assay with activity outcomes). Conditions: recombinant CYP, pro-luciferin dealkylation, luminescence, p450-cyp1a2; series mostly up to 57.1 µM; activity, negative = inhibition: at the top concentration.
Chain of Cytochrome P450 1A2 (Homo sapiens) (P05177 whole entry, looked up): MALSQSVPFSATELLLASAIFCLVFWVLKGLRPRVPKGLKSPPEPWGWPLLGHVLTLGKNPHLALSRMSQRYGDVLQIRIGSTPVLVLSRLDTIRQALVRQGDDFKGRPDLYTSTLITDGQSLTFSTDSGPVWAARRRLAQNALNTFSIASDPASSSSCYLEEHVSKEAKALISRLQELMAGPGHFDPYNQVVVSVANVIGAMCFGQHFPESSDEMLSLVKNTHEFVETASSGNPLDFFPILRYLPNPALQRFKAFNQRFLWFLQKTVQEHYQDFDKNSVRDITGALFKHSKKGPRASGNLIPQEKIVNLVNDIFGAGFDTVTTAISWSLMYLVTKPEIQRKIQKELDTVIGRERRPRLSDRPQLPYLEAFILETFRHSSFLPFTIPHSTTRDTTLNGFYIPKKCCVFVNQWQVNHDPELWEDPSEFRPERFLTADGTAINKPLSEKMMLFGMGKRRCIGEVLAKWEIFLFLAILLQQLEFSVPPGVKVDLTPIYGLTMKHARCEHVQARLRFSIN
For `CC[C@]1(c2cccc(O)c2)CCCCN(C)C1`, the activity, negative = inhibition was -7.06% [at 25.6 µM]. With `Cc1cc(C)c(-n2c(O)c(C=NCCN3CCOCC3)c(=O)[nH]c2=O)c(C)c1` the “activity, negative = inhibition” value was -0.0514%. `COCCCNC(=S)NC1CC2CCCC(C1)N2Cc1cccs1` (stereo not drawn) was tested, and the “activity, negative = inhibition” value was 5.68%. In the case of `C[C@]12CCC3c4ccc(OCC(=O)O)cc4CCC3C1CCC2=O` (stereo partly drawn), the activity, negative = inhibition is reported as 0.71% [at 2.29 µM]. With `C=C(C)CN1CC[C@@]23c4c5ccc(O)c4O[C@H]2c2[nH]c4ccccc4c2C[C@]3(O)[C@@H]1C5` the “activity, negative = inhibition” value was -16.9%. For `Fc1ccccc1CCNCc1cccc(Cl)c1Cl`, the AC50 was 5.62 µM (active). For `CCCCN1C(=O)/C(=C/c2ccc(N(C)C)cc2)C(=O)N(Cc2ccco2)C1=O`, the AC50 was 15.8 µM (active). In the case of `CC1=C(CC[C@H](C)CO)O[C@@H]2C[C@@H]3[C@H]4CC[C@H]5C[C@@H](O)CC[C@]5(C)[C@@H]4CC(=O)[C@@]3(C)[C@@H]12`, the “activity, negative = inhibition” value is reported as -21.1% [at 2.29 µM]. In the case of `C[N+]1(C)C2CC[C@H]1CC(OC(=O)[C@@H](CO)c1ccccc1)C2` (stereo partly drawn), the activity, negative = inhibition is reported as 5.51% [at 11.4 µM]. Work on `CC1(C)N=C(N)N=C(N)N1c1cccc(C(=O)Nc2ccc(S(=O)(=O)F)cc2)c1` yielded an activity, negative = inhibition of -15.8% [at 11.4 µM]. `C[C@H]1CN(C2CCC(C#N)(c3ccc(F)cc3)CC2)CC[C@@]1(C(=O)O)c1ccccc1` (stereo partly drawn) was tested, and the activity, negative = inhibition was -0.959% [at 25.6 µM]. `O=c1[nH]c(=O)n(CCc2ccc(F)cc2)c(O)c1C=NCCCN1CCOCC1` was tested, and the “activity, negative = inhibition” value was -8.06%. `COc1ccc(C[C@H]2c3cc(OC)c(OC)cc3CCN2C)cc1OC` was tested, and the activity, negative = inhibition was -15.9% [at 25.6 µM]. `O=C(Nc1ccc(Cl)cc1)Nc1nccs1` was tested, and the AC50 was 0.141 µM (active). In the case of `COc1ccc(NC(=O)N2CCCC3(CCN(C(=O)Oc4ccccc4)CC3)C2)cc1`, the AC50 is reported as 12.6 µM (active). For `Cc1c2ccncc2c(C)c2c1[nH]c1ccccc12`, the AC50 was 0.02 µM (active). With `C[N+]12CCC(CC1)[C@@H](OC(=O)C(O)(c1ccccc1)c1ccccc1)C2` the AC50 was “inactive”. `CCc1cc2c(nc1CC)CCN(CC/C(C)=N/OC)C2` was tested, and the activity, negative = inhibition was -0.582% [at 11.4 µM]. With `NCCP(=O)(O)O` the activity, negative = inhibition was -12.9% [at 11.4 µM]. For `CN(C)c1ccc(NC(=O)CN2C(=O)CN=C(c3ccccc3)c3ccccc32)cc1`, the AC50 was 10 µM (active). With `NP(N)(=O)NC(=O)c1ccc(F)cc1` the “activity, negative = inhibition” value was -12%. `CC1=C(C)[N+](=O)C2(O)CCCCC2(C)N1[O-]` (stereo not drawn) was tested, and the “activity, negative = inhibition” value was 12.4%. For `N=C(N)c1ccc(-c2ccc(-c3ccc(C(=N)N)cc3)o2)cc1`, the activity, negative = inhibition was -1.35% [at 11.4 µM]. For `Nc1nc2[nH]c(=O)cnc2c(=O)[nH]1`, the AC50 was “inactive”. In the case of `O=c1c2ccccc2nc(N2CCCC2)n1-c1ccc(Cl)cc1`, the AC50 is reported as 5.01 µM (active). For `CC(C)c1ccc(C(c2c(O)c3ccccc3oc2=O)c2c(O)c3ccccc3oc2=O)cc1`, the activity, negative = inhibition was -18.8% [at 2.29 µM]. For `CC[C@H](C(=O)[C@H](C)[C@H](O)[C@H](C)CCc1ccc(C)c(O)c1C(=O)O)[C@H]1O[C@](CC)([C@@H]2CC[C@@](O)(CC)[C@H](C)O2)C[C@H]1C`, the activity, negative = inhibition was 1.36% [at 25.6 µM]. `O=C(O)[C@@H](O)[C@@H](O)[C@@H]1[O][Sb][O][C@@H]1CO` gave an activity, negative = inhibition of -5.14% [at 2.29 µM]. For `c1ccc2c(c1)[I+]c1ccccc1-2`, the AC50 was 126 nM (active) and 20 nM (active). For `C[C@@H]1Cc2cc3c(cc2C(c2ccc(N)cc2)=NN1)OCO3`, the AC50 was 5.01 µM (active). For `Cc1nc(-c2ccc(-c3ccc(C(=O)N4CCc5cc6c(cc54)C4(CCN(C)CC4)CO6)cc3)c(C)c2)no1`, the “activity, negative = inhibition” value was 5.55%. With `CCOC(=O)N(c1ccccc1)P1(=S)OCCO1` the AC50 was 20 µM (active). `C[C@@]12CC[C@H](O)C[C@@H]1CC[C@@H]1[C@@H]2CC[C@@]2(C)[C@@H](C3=CC(=O)OC3)[C@H](O)C[C@]12O` gave an activity, negative = inhibition of -18.3% [at 11.4 µM]. In the case of `COC(=O)C[C@](O)(CCCC(C)(C)O)C(=O)O[C@@H]1C(OC)=C[C@]23CCCN2CCc2cc4c(cc2[C@H]13)OCO4`, the “activity, negative = inhibition” value is reported as -9.9%. `CCN(CC)CCn1ncc2c(N)ncnc21` gave an activity, negative = inhibition of -6.04% [at 11.4 µM]. With `N#CCCN` the “activity, negative = inhibition” value was -4.42%. In the case of `CC(O)(CS(=O)(=O)c1cccc(C(F)(F)F)c1)C(=O)Nc1cccc(C(F)(F)F)c1` (stereo not drawn), the “activity, negative = inhibition” value is reported as -28.1%. `O=C(O)CP(=O)(O)c1ccc(Cl)cc1` was tested, and the “activity, negative = inhibition” value was -12.7%. Work on `CC(=O)[C@]1(O)CC[C@@H]2[C@H]3C[C@@H](C)C4=CC(=O)CC[C@@]4(C)[C@H]3[C@@H](O)C[C@]21C` yielded an activity, negative = inhibition of -1.99% [at 2.29 µM]. `C=CCN1CC[C@@]23c4c5ccc(O)c4O[C@H]2/C(=N\N=C2/CC[C@@]4(O)[C@H]6Cc7ccc(O)c8c7[C@@]4(CCN6CC=C)[C@@H]2O8)CC[C@]3(O)[C@@H]1C5` was tested, and the AC50 was “inactive”. Work on `C[N+]1(C)CCO[C@](O)(c2ccc(-c3ccc([C@]4(O)C[N+](C)(C)CCO4)cc3)cc2)C1` yielded an activity, negative = inhibition of -2.4% [at 25.6 µM]. In the case of `CCC(=O)Nc1ccc(N2CCN(CC)CC2)c(Cl)c1`, the “activity, negative = inhibition” value is reported as 5.31%. `O=c1[nH]c(=O)n(CCC2=CCCCC2)c(O)c1C=Nc1cccc(F)c1` was tested, and the “activity, negative = inhibition” value was -0.302%. Compound `C[C@@H]1[C@@H](C)N1C[C@H](O)Cn1ccnc1[N+](=O)[O-]` (stereo partly drawn) has an activity, negative = inhibition of -13.2% [at 11.4 µM]. In the case of `CCN1CCN(Cc2cc(OC)c(OC)cc2[N+](=O)[O-])CC1`, the “activity, negative = inhibition” value is reported as -23.6%. `CCC[C@@](C)(COC(N)=O)COC(=O)NC(C)C` was tested, and the “activity, negative = inhibition” value was 0.255% [at 25.6 µM]. For `CN(C(=O)Cc1ccc(Cl)c(Cl)c1)[C@@H](CN1CCCC1)c1cccc(OCC(=O)O)c1`, the “activity, negative = inhibition” value was 2.92%. With `O=C1CCCN1CC#CCN1CCCC1` the “activity, negative = inhibition” value was 2.85%. For `Clc1ccc([C@@H]2C[C@H]3CC[C@@H]2N3)cn1`, the “activity, negative = inhibition” value was -20.5%. For `C=CCN1CCc2cccc3c2[C@@H]1Cc1ccc(O)c(O)c1-3`, the AC50 was 3.16 µM (active). With `O=C(O)CS(=O)(=O)C(c1ccccc1)c1ccccc1` the “activity, negative = inhibition” value was -15.7% [at 2.29 µM]. With `COC1=CC(=O)O[C@@H](/C=C\c2ccccc2)C1` the AC50 was 3.16 µM (active). `O=C(Nc1cccc(F)c1)N1CCC2(CC1)CCN(C(=O)Oc1ccccc1)CC2` was tested, and the “activity, negative = inhibition” value was -13.8%.
